Entries with a potency or affinity are not part of this list.

We go through 71 compounds from ChEMBL document CHEMBL4513146, “CO-ADD screening of Karazin Kharkiv National University (Ukraine) compounds”.

For one test, the system named is Staphylococcus aureus. The note with it: Concentration 32 ug.mL-1;; ASSAY_TEST Inhibition of Bacterial Growth; detection method Absorption (OD600); MEDIA CAMHB; plate type 384well; NBS; CORNING #3640; time 18 hr.
The subject of another test is Escherichia coli. The note with it: Concentration 32 ug.mL-1;; ASSAY_TEST Inhibition of Bacterial Growth; detection method Absorption (OD600); MEDIA CAMHB; plate type 384well; NBS; CORNING #3640; time 18 hr.

Turning to `Cc1ccc(N(CC(=O)OC(C)(C)C)S(=O)(=O)c2ccc3nnc(C)n3c2)cc1`, the Inhibition (usually the drop in the measured response relative to a control, in per cent) in the test with Staphylococcus aureus is 2.37%; in the test on Escherichia coli it was -3.61%.
`O=C(Cn1nc2c(Sc3cccc(F)c3)nccn2c1=O)Nc1cccc(Br)c1`: the Inhibition in the test with Staphylococcus aureus is 3.89%; in the test with Escherichia coli, 0.56%.
As for `O=c1n(Cc2nc(-c3ccc(Cl)cc3)no2)nc2ccc(-c3ccccc3)nn12`, the Inhibition in the test with Staphylococcus aureus is reported as 1%; in the test on Escherichia coli, -5.36%.
On to `O=C(CCc1nnc2c(N3CCCCC3)nc3ccccc3n12)NCc1ccc(F)cc1`, for which the figures for the Inhibition in the test with Staphylococcus aureus and in the test with Escherichia coli were 1.77% and -4.75%, respectively.
Consider `CCCN(C)c1nccn2c(=O)n(CC(=O)Nc3ccc(OC)c(Cl)c3)nc12`, for which the results for the Inhibition in the test on Staphylococcus aureus and with Escherichia coli were 16.13% and -1.22%, respectively.
With `Cc1ccc(CN(c2cccc(F)c2)S(=O)(=O)c2ccc3nnc(C)n3c2)cc1`, the Inhibition in the test on Staphylococcus aureus is on record as -4.51%; in the test with Escherichia coli, -15.84%.
The matching figures for `NC(=O)Cn1nc2n(CCC(=O)NC3CCCCC3)c(=O)c3ccccc3n2c1=O`: 4.99% and 0.77%.
As for `O=C(CSc1nnc2c(=O)n(-c3ccccc3)ccn12)c1c[nH]c2ccccc12`, the Inhibition is on record as 16.15% with Staphylococcus aureus and -0.51% in the test on Escherichia coli.
As for `O=C(Cn1nc2ccc(SC3CCCCC3)nn2c1=O)Nc1ccc(F)c(F)c1`, the Inhibition is -4.22% in the test on Staphylococcus aureus and -6.38% in the test with Escherichia coli.
Consider `Cc1ccc(-c2noc(Cn3nc4ccc(-c5ccccc5)nn4c3=O)n2)cc1`, for which the Inhibition with Staphylococcus aureus is recorded as -9.52%; in the test with Escherichia coli it was -11.36%.
Turning to `CCc1nnc2c(S(=O)(=O)N(Cc3ccccc3C)c3ccc(C(C)C)cc3)cccn12`, the Inhibition was 3.95% in the test on Staphylococcus aureus and -8.12% with Escherichia coli.
In the case of `CCCCOc1ccc(-c2cc3c4nnc(SCC(=O)Nc5ccc(Cl)cc5)n4ccn3n2)cc1`, the values for the Inhibition in the test with Staphylococcus aureus and with Escherichia coli were 6.59% and -0.55%, respectively.
Consider `O=C(Cn1nc2c(SC3CCCCC3)nccn2c1=O)Nc1ccccc1F`, for which the Inhibition in the test with Staphylococcus aureus was 2.83%; in the test with Escherichia coli it was -6.05%.
As for `Cc1cc2nn(CC(=O)Nc3ccc(F)cc3Cl)c(=O)n2c(Nc2ccccc2C)n1`, the Inhibition with Staphylococcus aureus is recorded as -3.09%; in the test with Escherichia coli, -11.67%.
The matching figures for `O=c1c2sccc2n2c(=O)n(Cc3cccc(C(F)(F)F)c3)nc2n1Cc1cccs1`: 22.09% and 2.86%.
For `COc1ccc(Cl)cc1NC(=O)CSc1nnc2c(=O)n(-c3ccccc3)ccn12` the same measures were 7.26% and -0.85%.
With `CC(C)(C)Sc1ccc2nn(CC(=O)Nc3ccccc3C(F)(F)F)c(=O)n2n1`, the Inhibition with Staphylococcus aureus is on record as 6.28%; with Escherichia coli, -2.49%.
Regarding `O=S(=O)(c1ccc2nncn2c1)N(Cc1cccc(Cl)c1)c1ccccc1`, the values for the Inhibition in the test with Staphylococcus aureus and in the test with Escherichia coli were 11.21% and -3.7%, respectively.
For `Cc1ccc(N(Cc2cc(F)cc(F)c2)S(=O)(=O)c2cccn3c(C)nnc23)cc1` the same measures were 11.96% and -4.21%.
As to `CCOc1ccc(NC(=O)CSc2nnc3c(=O)n(-c4ccc(OCC)cc4)ccn23)cc1`, the Inhibition was 16.17% in the test with Staphylococcus aureus and -1.04% in the test with Escherichia coli.
On to `Cc1ccc(CNC(=O)c2ccc3nn(CC(=O)Nc4ccc(C(F)(F)F)cc4)c(=O)n3c2)cc1`, for which the figures for the Inhibition in the test with Staphylococcus aureus and with Escherichia coli were -2.47% and -0.22%, respectively.
Take `Cc1cccc(N(Cc2cccc(F)c2)S(=O)(=O)c2cccn3c(C)nnc23)c1`: the Inhibition in the test with Staphylococcus aureus was 20.9%; in the test on Escherichia coli, -1.19%.
For `CCc1ccccc1Sc1nccn2c(=O)n(CC(=O)N3CCN(c4ccccc4F)CC3)nc12` the same measures were -3.66% and -8.54%.
For `CCOc1ccc(NC(=O)Cn2nc3c(Sc4ccc(C)cc4C)nccn3c2=O)cc1` the same measures were 0.32% and -7.3%.
For the compound `CC(C)CCn1c(=O)c2sccc2n2c(=O)n(Cc3ccccc3Cl)nc12`, the figures for the Inhibition in the test on Staphylococcus aureus and with Escherichia coli were 8.43% and 1.09%, respectively.
For `O=C(Cn1nc2ccc(SCc3ccc(Cl)cc3)nn2c1=O)Nc1ccccc1`, the Inhibition is given as 5.05% in the test with Staphylococcus aureus and -4.3% in the test with Escherichia coli.
For `COc1ccccc1Cn1c(=O)c2sccc2n2c(=O)n(Cc3c(F)cccc3Cl)nc12`, the Inhibition in the test with Staphylococcus aureus was 3.95%; with Escherichia coli it was 0.18%.
In the case of `COc1ccc(-c2cc3c4nn(CC(=O)N5CCCc6ccccc65)c(=O)n4ccn3n2)cc1`, the results for the Inhibition with Staphylococcus aureus and with Escherichia coli were 6.07% and 1.46%, respectively.
As to `O=S(=O)(c1ccc2nncn2c1)N(Cc1ccccc1F)c1ccc(F)c(F)c1`, the results for the Inhibition with Staphylococcus aureus and with Escherichia coli were -7.25% and -4.39%, respectively.
As to `O=C(Cn1nc2c(Sc3ccccc3)nccn2c1=O)Nc1cc(F)ccc1F`, the Inhibition was 0.01% with Staphylococcus aureus and -13.52% in the test on Escherichia coli.
For `COc1ccc(N2CCN(C(=O)Cn3nc4c(Sc5cccc(C)c5)nccn4c3=O)CC2)cc1` the same measures were 0.43% and -16.62%.
Turning to `Cc1ccccc1N1CCN(c2nccn3c(=O)n(CC(=O)Nc4cccc(C(C)C)c4)nc23)CC1`, the Inhibition is recorded as 14.78% in the test on Staphylococcus aureus and -9.47% with Escherichia coli.
`CCCCN(C)C(=O)CSc1nnc2c(=O)n(Cc3ccc(F)cc3)ccn12`: the figures for the Inhibition in the test on Staphylococcus aureus and with Escherichia coli were 7.74% and -2.27%, respectively.
Turning to `O=S(=O)(c1ccc2nncn2c1)N(Cc1ccccc1F)c1cccc(F)c1`, the Inhibition is recorded as -5.69% in the test on Staphylococcus aureus and -18.72% in the test with Escherichia coli.
Consider `CCc1nnc2ccc(S(=O)(=O)N(Cc3ccccc3)c3ccccc3)cn12`, for which the Inhibition is given as 5.6% with Staphylococcus aureus and -2.89% in the test on Escherichia coli.
Take `CN(C(=O)Cn1nc2nc(Nc3ccc(F)cc3)ccn2c1=O)c1ccccc1`: the figures for the Inhibition in the test on Staphylococcus aureus and in the test on Escherichia coli were -13.79% and -1.66%, respectively.
As to `COc1cccc(Cn2nc3ccc(-c4ccccc4)nn3c2=O)c1`, the figures for the Inhibition in the test on Staphylococcus aureus and in the test on Escherichia coli were 13.4% and -1.58%, respectively.
Turning to `Cc1ccc(Cl)cc1NC(=O)CSc1nnc2ccc(C(=O)Nc3cccc(F)c3)cn12`, the Inhibition in the test with Staphylococcus aureus came to 14.11%; in the test with Escherichia coli, 0.94%.
As to `CC(C)c1nnc2c(=O)n(CC(=O)Nc3ccc(Br)cc3)c3ccccc3n12`, the Inhibition in the test on Staphylococcus aureus amounted to 9.7%; with Escherichia coli, 7.11%.
In the case of `O=C(Cn1nc2nc(Nc3ccc(F)cc3)ccn2c1=O)N1CCCC1`, the Inhibition with Staphylococcus aureus is given as -4.71%; with Escherichia coli, -12.03%.
On to `O=C(CSc1nnc2c(=O)n(-c3cccc(F)c3)ccn12)Nc1ccc(Br)cc1F`, for which the Inhibition is 15.57% with Staphylococcus aureus and -1.22% with Escherichia coli.
For `CCC(C)NC(=O)Cn1c(=O)c2nnc(C)n2c2ccccc21` (configuration not stated) the same measures were 9.8% and -2.5%.
On to `O=C(Cn1nc2ccc(SCc3ccc(Cl)cc3)nn2c1=O)NCc1ccc2c(c1)OCO2`, for which the Inhibition in the test with Staphylococcus aureus is on record as -2.67%; in the test on Escherichia coli, -11.22%.
Turning to `CCc1nnc2c(S(=O)(=O)N(Cc3cc(F)cc(F)c3)c3cccc(F)c3)cccn12`, the Inhibition in the test with Staphylococcus aureus is listed as 2.06%; in the test with Escherichia coli, -5.05%.
With `Cc1cc2nn(CC(=O)Nc3cc(F)ccc3C)c(=O)n2c(Nc2ccc(F)c(C)c2)n1`, the Inhibition was 9.03% with Staphylococcus aureus and -0.59% in the test on Escherichia coli.
On to `Cc1cccc(CN(c2ccc(C(C)C)cc2)S(=O)(=O)c2cccn3c(C)nnc23)c1`, for which the Inhibition is given as 5.76% with Staphylococcus aureus and -1.18% with Escherichia coli.
As for `CCc1ccc(N(Cc2ccc(C)cc2)S(=O)(=O)c2cccn3c(CC)nnc23)cc1`, the Inhibition in the test with Staphylococcus aureus was 5.86%; in the test on Escherichia coli it was -4.79%.
`O=C(CSc1nnc2c(=O)n(-c3ccccc3)ccn12)Nc1ccc(Br)cc1F`: the figures for the Inhibition in the test with Staphylococcus aureus and with Escherichia coli were 2.85% and -9.92%, respectively.
The matching figures for `COC(=O)c1ccc(NC(=O)CSc2nnc3ccc(C(=O)Nc4cccc(F)c4)cn23)cc1`: 19.46% and -0.45%.
With `CCCCc1ccc(NC(=O)Cn2nc3c(Sc4ccccc4)nccn3c2=O)cc1`, the Inhibition is reported as 4.84% in the test with Staphylococcus aureus and -9.71% with Escherichia coli.
`Cc1ccc(NC(=O)Cn2nc3c4cc(-c5ccc(C)c(C)c5)nn4ccn3c2=O)c(Cl)c1`: the Inhibition is 9.28% in the test with Staphylococcus aureus and -1.41% in the test with Escherichia coli.
`COc1ccc(NC(=O)Cn2nc3ccc(-c4ccccc4)nn3c2=O)cc1Cl`: the Inhibition in the test on Staphylococcus aureus is on record as -3.72%; in the test on Escherichia coli, -7.68%.
Turning to `Cc1ccc(-c2cc3c4nnc(CCC(=O)NCc5ccc(C(F)(F)F)cc5)n4ccn3n2)cc1C`, the Inhibition is 3.78% in the test with Staphylococcus aureus and -2.88% in the test with Escherichia coli.
On to `COc1ccc(-n2ccn3c(SCC(=O)N4CCN(c5ccccc5F)CC4)nnc3c2=O)cc1`, for which the Inhibition in the test on Staphylococcus aureus is 7.08%; in the test with Escherichia coli, -4.94%.
The matching figures for `O=C(Cn1nc2ccc(SC3CCCCC3)nn2c1=O)Nc1ccc2c(c1)CCC2`: 4.8% and -2.69%.
For `N#Cc1ccc(NC(=O)Cn2nc3c(SC4CCCCC4)nccn3c2=O)cc1`, the Inhibition in the test with Staphylococcus aureus is 7.35%; in the test with Escherichia coli, -8.54%.
For the compound `O=C(Cn1nc2c(Sc3ccccc3)nccn2c1=O)Nc1ccc(Br)cc1F`, the Inhibition in the test on Staphylococcus aureus is on record as 5.84%; in the test on Escherichia coli, -2.08%.
As to `Cc1nnc2c(S(=O)(=O)N(Cc3ccc(F)cc3)c3ccc(C(C)C)cc3)cccn12`, the Inhibition is on record as -0.08% with Staphylococcus aureus and -8.42% with Escherichia coli.
For `COc1ccc(N(Cc2ccc(OC)c(F)c2)S(=O)(=O)c2ccc3nncn3c2)cc1` the same measures were 2.98% and -0.06%.
For `COc1cccc(Oc2nccn3c(=O)n(CC(=O)NC4CCCCC4)nc23)c1`, the Inhibition in the test with Staphylococcus aureus is recorded as 3.01%; with Escherichia coli, -4.58%.
For the compound `COc1ccc(-c2cc3c4nn(CC(=O)Nc5ccc(F)cc5)c(=O)n4ccn3n2)cc1`, the Inhibition is recorded as -1.37% in the test on Staphylococcus aureus and -7.82% in the test with Escherichia coli.
As for `Cc1ccc(C)c(CSc2nnc3c(=O)n(-c4ccc(Br)cc4)ccn23)c1`, the Inhibition in the test with Staphylococcus aureus is 3.9%; in the test on Escherichia coli it was -0.75%.
As for `CSc1ccc(CNC(=O)CCc2nnc3c(N4CCCCC4)nc4ccccc4n23)cc1`, the Inhibition in the test on Staphylococcus aureus was 14.53%; in the test with Escherichia coli, 2%.
As to `CSc1cccc(NC(=O)Cn2nc3ccc(SC(C)(C)C)nn3c2=O)c1`, the Inhibition in the test on Staphylococcus aureus was -2.88%; in the test on Escherichia coli, 1.52%.
With `Cc1ccc(NC(=O)CSc2nnc3ccc(C(=O)Nc4cccc(F)c4)cn23)c(C)c1`, the results for the Inhibition in the test with Staphylococcus aureus and in the test with Escherichia coli were 12.19% and -1.6%, respectively.
On to `COC(=O)c1ccc(NC(=O)Cn2nc3c(Oc4ccccc4)nccn3c2=O)cc1`, for which the Inhibition in the test with Staphylococcus aureus is 1.06%; in the test on Escherichia coli, -10.41%.
In the case of `Cc1cccc(Oc2nccn3c(=O)n(CC(=O)NCCCc4ccccc4)nc23)c1C`, the Inhibition is 9.48% with Staphylococcus aureus and -1.44% in the test on Escherichia coli.
Turning to `COc1ccc2[nH]cc(C(=O)CSc3nnc4c(=O)n(-c5ccc(C)c(C)c5)ccn34)c2c1`, the Inhibition with Staphylococcus aureus is reported as 17.24%; in the test with Escherichia coli, -2.44%.
Regarding `COc1ccc(CN(c2ccc(OC)cc2)S(=O)(=O)c2ccc3nnc(C)n3c2)cc1`, the Inhibition in the test with Staphylococcus aureus was 4.23%; with Escherichia coli it was -1.31%.
For `COc1cccc(-n2ccn3c(SCc4cccc(C(F)(F)F)c4)nnc3c2=O)c1` the same measures were 7.34% and -9.08%.
Turning to `O=S(=O)(c1ccc2nncn2c1)N(Cc1cccc(F)c1)c1cc(F)cc(F)c1`, the Inhibition is on record as 0.07% with Staphylococcus aureus and -4.91% with Escherichia coli.
